Results published in PubChem BioAssay AID1028 (SRMLSC, 2008).
Potency and affinity values are given separately.

Target: diphosphomevalonate decarboxylase (Streptococcus pneumoniae D39) (UniProt Q9FD53)
Experiment: diphosphomevalonate decarboxylase inhibitor confirmation – biochemical, cuvette format, coupled NADH fluorescence (AID 1028)
Conditions: purified DPM-DC, rate, at 50 µM, hits give high values;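 active = enzyme inhibitor confirmed by dose series, half-maximal inhibitory concentration at most 40 µM; inactive = the rest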

inhibition, inactive:
O=C(c1ccccc1-n1sc2ccccc2c1=O)N1CCOCC1 13.7%, COc1ccc2nc(-c3ccncc3)oc2c1 4.83%, c1ccc(-c2nc3ccccc3o2)cc1 2.96%, COc1ccc2nc(-c3ccc(C)cc3)oc2c1 5.23%, Cc1ccc(C)c(-c2nc3cccc(N)c3o2)c1 -0.39%, Nc1ccc2oc(-c3ccc(F)cc3)nc2c1 13.4%, COc1ccc(-c2nc3cc(N)ccc3o2)cc1 13.2%, COc1ccc2nc(-c3cc(C)ccc3C)oc2c1 1.13%, COc1ccc2oc(-c3ccc(C)cc3)nc2c1 -3.06%, Nc1ccc2oc(-c3ccc(Cl)cc3)nc2c1 12.8%, O=C(c1ccccc1-n1sc2ccccc2c1=O)N1CCCC1 16.1%, Cc1ccccc1-c1nc2cccc(N)c2o1 -2.22%, Fc1cccc(-c2nc3ccccc3o2)c1 4.51%, COc1ccc(OC)c(-c2nc3cc(N)ccc3o2)c1 10.3%, CCCN(CCC)C(=O)c1ccccc1-n1sc2ccccc2c1=O 14.3%, Nc1ccc2oc(-c3cccc(Cl)c3)nc2c1 8.07%, COc1ccc2oc(-c3ccc([N+](=O)[O-])cc3)nc2c1 1.63%, Clc1cccc(-c2nc3ccccc3o2)c1 1.68%, CCN(CC)C(=O)c1ccccc1-n1sc2ccccc2c1=O 14.9%, Cc1cccc(-c2nc3ccccc3o2)c1 5.31%
